Screening results: PubChem, National Center for Advancing Translational Sciences (NCATS)
TGFb inhibitor: qHTS for Inhibitors of TGF-b; AID 588855, 2011; HepG2 CAGA-GFP TGF-b/SMAD3 reporter, GFP fluorescence, 18 h; TGF-beta stimulated, 500 pg/mL final; Potency, µM (titrated, usually from 46.1 µM), for the others: top-dose activity, negative = inhibition, usual class: inhibitors; 410,000 compounds, 1.2% hits; further: on the % scale 0 is the no-effect control and ±100 the full control effect; nearly all actives have a fitted effect of over 65% in size
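Inhibition of TGF-beta-driven CAGA-GFP reporter expression in HEPG2 cells is measured by cellular GFP fluorescence after 18 h stimulation with 500 pg/mL recombinant TGF-beta in 1% FBS medium at 37 degrees C.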
HT1080 IDH1KD tx: qHTS for induction of synthetic lethality in tumor cells producing 2HG: qHTS for the HT-1080-IDH1KD cell line | Potency, µM (top dose mostly 46.1 µM), without a hit: at the top dose activity, negative = toxicity, usual class: cytotoxic | 360,000 compounds, 2% hits | HT-1080 IDH1 knockdown viability, ATP luminescence, 48 h | AID 686971, 2013;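 further: 0% = DMSO wells and -100% = cell-free medium wells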
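Knockdown cells (IDH1KD HT-1080) received compounds 2 h after plating at 750 cells/well and were kept 48 h at 37 °C in 5% FBS RPMI. A CellTiter-Glo luminescence read gave % activity for curve fitting.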
HT1080-NT tox: qHTS for induction of synthetic lethality in tumor cells producing 2HG: qHTS for the HT-1080-NT fibrosarcoma cell line; Potency, µM (highest dose often 46.1 µM), inactives show at the top dose activity, negative = less viability, usual class: cytotoxic; HT-1080-NT fibrosarcoma viability, CellTiter-Glo ATP luminescence, 48 h; 360,000 compounds, 1.6% hits;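 further: NT is the 2HG producing partner of a matched IDH1 knockdown line; 0% = DMSO-treated cells and -100% = media-only wells without cells; nearly all actives have a fitted effect of over 55% in size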
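Fibrosarcoma NT cells, 750 per well in 5% FBS RPMI, were exposed to compound for 48 hours. Viability: CellTiter-Glo luminescence.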
DT40 TDP1 no CPT: qHTS for Inhibitors of human tyrosyl-DNA phosphodiesterase 1 (TDP1): qHTS in cells in absence of CPT; DT40 Tdp1-/- hTDP1 cells, no CPT, ATP luminescence, 48 h; Potency, µM (top dose mostly 46.2 µM), without a hit: at the highest dose activity change, negative = growth inhibition, actives largely listed as inhibitors; 420,000 compounds, 15% hits; AID 686978, 2013; further: on the % scale 0 is the no-effect control and ±100 the full control effect; nearly all actives have a fitted effect of over 55% in size
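DT40 Tdp1-/-;hTDP1 cells, no CPT (DMSO vehicle only), 400 cells/well; compounds pin-transferred; ≥48 hr, 37 °C; CellTiter-Glo 30 min RT dark, luminescence read.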
TDP1 cell CPT: qHTS for Inhibitors of human tyrosyl-DNA phosphodiesterase 1 (TDP1): qHTS in cells in presence of CPT | chicken DT40 Tdp1-/-;hTDP1 cells + 20 nM CPT, ATP luminescence, 48 h | Potency, µM (series often up to 46.2 µM), for the others: at the highest dose activity change, negative = growth inhibition, actives largely listed as inhibitors | 420,000 compounds, 12% hits | AID 686979, 2013; further: on the % scale 0 is the no-effect control and ±100 the full control effect; nearly all actives have a fitted effect of over 55% in size
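Chicken DT40 Tdp1-/- cells complemented with human TDP1, 400 cells/well, exposed to compounds plus 20 nM camptothecin for at least 48 h at 37 C; viability read as ATP content by CellTiter-Glo luminescence.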
HepG2 tox: qHTS for Inhibitors of TGF-b: Cytotox Counterscreen; Potency, µM (doses to about 46.1 µM), for the others: at the top dose activity change, negative = cytotoxicity, usual class: cytotoxic; AID 588856, 2011; 410,000 compounds, 0.76% hits; HepG2 CAGA-GFP viability, ATP luminescence, 18 h
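HepG2 CAGA-GFP cells (1000/well, DMEM with 1% FBS) received compound, then TGF-beta at 500 pg/mL final, and were incubated 18 hours at 37 degrees C. Viability was read by CellTiter-Glo luminescence. Media-only wells were set as complete cell-killing and DMSO as no toxicity.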
Active calls of the source: *; ? = inconclusive; . = no result shown. Compounds with a hit are over-represented: about 17% of the library has one in this group of screens. The call rests on the fitted dose curve; in most records, active means well fitted curve in the direction sought with a large enough effect; inconclusive means small, poorly fitted or top-dose-only effect, or another doubt; inactive means no such curve, though single readings can be large; an effect the other way counts as inactive or inconclusive. Potency means the concentration at half of the fitted maximal effect.

SMILES	TGFb inhibitor	HT1080 IDH1KD tx	HT1080-NT tox	DT40 TDP1 no CPT	TDP1 cell CPT	HepG2 tox
Cc1ccccc1NS(=O)(=O)c1cc(C(=O)N2CCCC2)ccc1C	10%	-11%	-9%	?	-8%	-32%
O=C(Nc1ccc(F)cc1)C(c1cc2ccccc2o1)N1CCN(C(=O)c2ccco2)CC1 (centres undefined)	.	-16%	-29%	?	-18%	.
Nc1nc[nH]c(=O)c1N	18%	.	.	-7%	0%	6%
CCOc1ccc(OCC)c(NC(=O)C2CCCN(S(=O)(=O)c3cccs3)C2)c1 (centres undefined)	6%	2%	2%	16µM*	?	1%
NC(=S)Nc1cccc2cccnc12	2%	9%	7%	-2%	14%	9%
CN(Cc1ccccc1)Cc1nc2c(c(=O)n(C)c(=O)n2C)n1Cc1ccc(F)cc1	-16%	1%	0%	?	?	-31%
Cc1cc(C)c(S(=O)(=O)Cc2ccccc2)c(Cl)n1	-1%	22%	20%	-19%	-8%	-2%
COc1cc(OC)cc(C2=Cc3ccccc3C(CC(=O)c3ccco3)N2c2ccc(-c3cncnc3)cc2)c1 (centres undefined)	.	-2%	-23%	?	8.2µM*	.
CCOC(=O)C(CC)Sc1ncnc2c1c(-c1ccccc1)cn2-c1ccc(OC)cc1 (centres undefined)	40%	.	.	21µM*	?	5%
COCCn1c(C)cc(C(=O)CSc2cc(C)c3ccc(OC)cc3n2)c1C	?	-17%	-20%	16µM*	?	-2%
Cc1ccc(S(=O)(=O)N(CC(=O)O)Cc2ccccc2)cc1	-21%	3%	3%	-10%	-20%	3%
O=C(c1ccc(Cl)cc1)N1CCC(c2nc3ccccc3o2)CC1	0%	.	.	15µM*	?	-24%
O=C(O)c1c[nH]c2c([N+](=O)[O-])cccc2c1=O	-3%	-17%	-6%	9.2µM*	?	-22%
Cc1ccc(-c2nc3ccccc3c(=O)n2O)cc1	0%	-12%	-23%	-8%	20%	-2%
CN(C)CC(CCCCC(CN(C)C)C(=O)c1ccccc1)C(=O)c1ccccc1 (centres undefined)	?	?	?	5.8µM*	5.8µM*	-108%
Cc1ccc(C)c(Cn2c(=O)n(Cc3ccc4c(c3)OCO4)c(=O)c3oc4ccccc4c32)c1	-16%	.	.	-13%	-6%	-5%
Cc1ccc(C)c(NC(=O)CSc2c3c(nc4ccc(Cl)cc24)CCCC3)c1	1%	.	.	21µM*	21µM*	0%
CCC(CC)C(=O)N(C)c1c(C)nc2c(OCc3ccc(Cl)cc3Cl)cccn12	?	?	?	3.7µM*	4.6µM*	-46%
